Common to all, as to experiment: NCI-60 one-dose screen, 48 h (100 = growth as untreated, 0 = no growth, -100 = all killed)
Common to all, as to conditions: 10 µM unless noted

Experiment [1] relates to SK-MEL-2 melanoma.
Experiment [2] relates to SN12C renal.
Experiment [3] relates to UO-31 renal.
Experiment [4] has as its system TK-10 renal.
The test system of experiment [5] is ACHN renal.
For experiment [6], the system named is CAKI-1 renal.
For experiment [7], the system named is A498 renal.
Experiment [8] concerns CCRF-CEM leukemia.
For experiment [9], the system named is MOLT-4 leukemia.
Experiment [10] relates to RPMI-8226 leukemia.
For experiment [11], the system named is OVCAR-5 ovarian.
The subject of experiment [12] is OVCAR-4 ovarian.
The subject of experiment [13] is SK-OV-3 ovarian.
The subject of experiment [14] is IGROV1 ovarian.
For experiment [15], the system named is OVCAR-3 ovarian.
In experiment [16] the test system is HS 578T breast.
Experiment [17] relates to NCI/ADR-RES ovarian.
Experiment [18] deals with OVCAR-8 ovarian.
Experiment [19] concerns SR leukemia.

Compounds without any hit were thinned out: in the full panel of roughly 83,000, 20% have a hit.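 For each line, cells grew in 96-well plates with the test compound present at a single concentration for 48 hours.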 A number with no mark means an inactive call. Calls of active or inactive are those of the source. Rule for the calls: active = growth percent below 10; inactive = the rest.

Turning to `O=C(/C=C/c1cccc(Cl)c1)c1ccc(O)c(CN2CCN(c3cc4c(cc3F)c(=O)c(C(=O)O)cn4C3CC3)CC2)c1`, the growth in experiment [1] was 53.7%; in experiment [2] it was 18.9%; in experiment [3], 21.5%; in experiment [4], 48.1%; in [5] it was 27.7%; in experiment [6] it was 44.6%. The growth is 25.9% in experiment [7]; 25.1% in experiment [8]; 59.9% in experiment [9]; 4.11% (active) in [10]; 52.6% in [11]; 79.5% in [12]. The growth was 79.8% in experiment [13]; 48% in experiment [14]; 40.8% in [15]; 41.3% in [16]; 60.5% in [17].
Take `CC[C@@H](C(=O)[C@@H](C)[C@@H](O)[C@H](C)[C@@H]1O[C@@H]([C@@H](CC)C(=O)O)CC[C@@H]1C)[C@H]1OC2(C=C[C@@H](O)[C@]3(CC[C@@](C)([C@H]4CC[C@](O)(CC)[C@H](C)O4)O3)O2)[C@H](C)C[C@@H]1C` (stereo partly drawn): the growth in experiment [1] was -55.1% (active); in experiment [2], 16.1%; in experiment [3], 20.4%; in experiment [4], 29.7%; in experiment [5], 33.4%; in experiment [6], 18.2%. Further, the growth in experiment [7] was -79.2% (active); in experiment [8] it was 0.899% (active); in [9] it was -8.95% (active); in experiment [10], -36.1% (active); in experiment [18], 31.9%; in [11], 57.7%. The growth is 35.8% in [12]; 30.2% in [13]; 40.2% in experiment [14]; 14.6% in [15]; 30% in [16]; 29.6% in experiment [17].
In the case of `COc1ccc(/C=C/C(=O)c2cc(O)ccc2O)cc1`, the growth in experiment [1] was 101%; in experiment [2], 93.7%; in experiment [3], 73.1%; in [4] it was 95.3%; in experiment [5], 84.9%; in experiment [6], 67.7%. The growth in experiment [7] was 109%; in [8], 41.1%; in experiment [9] it was 79.2%; in [19] it was 71.9%; in experiment [10] it was 45.8%; in experiment [18] it was 88.6%. Besides, the growth in [11] was 108%; in experiment [12], 136%; in [13] it was 115%; in experiment [14], 83.4%; in [15] it was 83.4%; in experiment [17] it was 91.8%.
Turning to `O=C(O)c1ccc(NC(=O)c2ccc(-c3cccc([N+](=O)[O-])c3)o2)cc1`, the growth in experiment [1] is 102%; in [2], 93.2%; in experiment [3], 77.8%; in experiment [4] it was 102%; in experiment [5] it was 104%; in experiment [6], 88%. Besides, the growth in experiment [7] is 110%; in experiment [8], 106%; in experiment [9], 109%; in [19] it was 113%; in experiment [10], 101%; in [18] it was 103%. In addition, the growth in experiment [11] was 106%; in [12], 93.9%; in [13], 98.8%; in [14], 92.2%; in experiment [15], 102%; in [16], 90.7%. The growth in experiment [17] is 98.5%.
For `Cc1cc(N2CCN(c3ccnc4cc(Cl)ccc34)CC2)nc(NC2CCCCC2)n1`, the growth was 33.1% in experiment [1]; 47.2% in experiment [2]; 6.25% (active) in experiment [3]; 48.8% in experiment [4]; 40.6% in experiment [5]; 37.7% in experiment [6]. Moreover, the growth in experiment [7] is -2.63% (active); in experiment [8], 1.71% (active); in experiment [9], -14.9% (active); in experiment [19] it was -24% (active); in experiment [10], -37.5% (active); in experiment [18], 60.3%. Further, the growth in [11] was 66.8%; in experiment [12] it was 33.2%; in experiment [13] it was 56.3%; in experiment [14], 18.6%; in experiment [15], 38.2%; in experiment [16], 57.9%.
For the molecule `COc1ccc(C(=O)c2sc3nc(C)cc(C)c3c2N)cc1OC`, the growth was 102% in experiment [2]; 87.3% in experiment [3]; 88.7% in experiment [4]; 88.2% in [5]; 99.5% in experiment [6]; 87.5% in experiment [7]. In addition, the growth was 98.2% in experiment [8]; 96.4% in [9]; 83.5% in [19]; 96% in experiment [10]; 65.7% in [18]; 104% in experiment [11]. Also, the growth in [12] is 85.3%; in [13], 77.6%; in experiment [14], 88.8%; in [15], 94.8%; in experiment [16], 91.2%; in [17], 90.2%.
In the case of `Clc1ccc2c(NCCCNc3nc(-n4ccnc4)nc4ccccc34)ccnc2c1`, the growth is 103% in experiment [1]; 84.4% in experiment [2]; 78.8% in [3]; 102% in [4]; 97.7% in experiment [5]; 78.2% in [7]. The growth in experiment [8] is 75.2%; in [9] it was 68%; in [19] it was 58.4%; in experiment [10], 69.3%; in experiment [18], 86.2%; in [11] it was 96.3%. Also, the growth in experiment [12] was 75%; in experiment [13] it was 94.5%; in [14], 79.1%; in experiment [15] it was 90.2%; in experiment [16] it was 84.6%; in experiment [17] it was 101%.
As for `Nc1n[nH]c2ccc([C@@H]3Nc4ccc5cn[nH]c5c4[C@H]4C5CCC(C5)[C@@H]34)cc12` (stereo partly drawn), the growth in [1] is 55.5%; in [2], 43.9%; in experiment [3] it was 38.9%; in experiment [4] it was 74.3%; in [6], 33.2%; in experiment [8], 15.6%. The growth in experiment [9] is 20.8%; in experiment [19] it was 14.3%; in [10], 40.3%; in experiment [18] it was 35.5%; in [11] it was 40.3%; in experiment [12] it was 35.2%. The growth in experiment [13] was 37.7%; in experiment [14] it was 22.1%; in experiment [15] it was -5.18% (active); in [16] it was 21.2%; in experiment [17], 20.7%.

Source of the values: PubChem BioAssay (NCI).
